Avidin bead fluor: compound fluoresces at 488/530 nm on avidin beads. compound fluorescence 488/530 nm, flow cytometry; stronger effect = higher value. fluorescence (KMESF) at 10 µM. 220,000 compounds, 0.38% hits; in the data active means fluorescence above about 47
RGS16-Gao: regulators of human RGS16-Galphao interaction | O15492+P09471 | bead-based flow cytometry RGS16-Galphao binding, fluorescence; actives lie on both sides | binding response (% of control), % at 10 µM | 220,000 compounds, 0.38% hits; call rule not given here;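 further: Galphao activated by GDP with aluminum fluoride before binding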
Target sequence (O15492 whole entry, looked up): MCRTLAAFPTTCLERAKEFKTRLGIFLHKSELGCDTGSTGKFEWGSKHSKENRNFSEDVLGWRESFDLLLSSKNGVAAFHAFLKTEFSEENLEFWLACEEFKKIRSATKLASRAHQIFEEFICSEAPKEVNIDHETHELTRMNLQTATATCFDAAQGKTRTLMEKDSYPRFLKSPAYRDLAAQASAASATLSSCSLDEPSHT
Target sequence (P09471 whole entry, looked up): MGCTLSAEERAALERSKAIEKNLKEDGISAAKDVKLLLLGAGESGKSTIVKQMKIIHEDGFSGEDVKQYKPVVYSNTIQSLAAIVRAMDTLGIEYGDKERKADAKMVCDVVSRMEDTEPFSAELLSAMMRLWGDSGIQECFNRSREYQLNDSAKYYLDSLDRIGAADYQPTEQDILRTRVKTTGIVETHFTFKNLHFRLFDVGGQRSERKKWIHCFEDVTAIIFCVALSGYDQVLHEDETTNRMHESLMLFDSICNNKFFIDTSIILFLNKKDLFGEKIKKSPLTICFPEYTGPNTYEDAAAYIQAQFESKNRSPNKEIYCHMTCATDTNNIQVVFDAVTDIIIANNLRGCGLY
RGS4-Gao reg: human RGS4-Galphao interaction regulation | AID 1415 | Multiplexed bead flow cytometry, RGS4-Galphao binding; actives lie on both sides | binding response (% of control), % at 10 µM | 220,000 compounds, 0.33% hits; in the data active means binding response below about 49% or above about 150%; inactive means in between;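 further: fluorescent Galphao activated with aluminum fluoride binding bead-coupled RGS4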
Target sequence (P09471 whole entry, looked up): as above
RGS8-Gao: human RGS8-Galphao interaction regulation; P09471; response (percent of control binding), % at 10 µM; 220,000 compounds, 0.34% hits; multiplexed bead flow cytometry, RGS8-Galphao binding; actives lie on both sides; in the data active means response below about 60% or above about 140%; inactive means in between;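 further: Galphao activated as the GDP aluminium fluoride complex binding bead-coupled RGS8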
GSH fluor: compound fluoresces at 488/530 nm on GSH beads; GSH beads flow cytometry, compound fluorescence 488/530 nm; stronger effect = higher value; fluorescence (KMESF) at 10 µM; 190,000 compounds, 0.25% hits; AID 1776; in the data active means fluorescence above about 89;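 further: glutathione beads carrying GST-tagged Bcl family fusion proteins plus one bare bead set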
RGS7-Gao reg: modulates binding of RGS7 to human Galphao | 220,000 compounds, 0.35% hits | Multiplexed bead flow cytometry; actives lie on both sides | AID 1439 | binding response (% of control), % at 10 µM; in the data active means binding response below about 49% or above about 150%; inconclusive means no clear call, values can overlap the other calls; inactive means in between;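 further: fluorescent Galphao held in activated GDP-AlF4 state binding bead-coupled RGS7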
Numbers stand for hits; n = inactive; u = inconclusive; x = not tested or not shown; [ ] = remark or other dose. Most compounds without a hit are left out; they make up all but 1.2% or so of the library.

SMILES	Avidin bead fluor	RGS16-Gao	RGS4-Gao reg	RGS8-Gao	GSH fluor	RGS7-Gao reg
COc1ccccc1C(O)P(=O)(OC(C)C)c1ccc(N(C)C)cc1 (configuration not stated)	n	n	n	n	n	n
COc1ccccc1NC(=O)Cn1nnc2sc3c(c2c1=O)CC(C)(C)OC3	n	n	n	n	x	u
CC1Cc2ccccc2N1C(=O)CSc1nnnn1C (configuration not stated)	n	n	n	n	251	n
COc1ccc(Cl)cc1S(=O)(=O)n1cnc2ccccc21	62	n	n	n	n	n
O=C(CCCOc1ccc(Cl)cc1Cl)N1CCCc2ccccc21	n	n	n	n	250	n
Cc1cc(C)cc(OCC(=O)Nc2ccccc2N2CCCCC2)c1	69	n	n	n	n	n
CCOC(=O)C1=C(c2ccccc2)N(C)C(=O)NC1c1ccc(OC(F)F)c(OC)c1 (configuration not stated)	56	n	n	n	n	n
CCOC(=O)N/N=C\c1ccc(-c2cccc(C(F)(F)F)c2)o1	n	n	n	n	n	n
CC(C)Nc1c(N)c(=O)oc2ccccc12	n	n	n	n	253	n
O=C(OCC(=O)N1CCc2ccccc21)c1ccccc1	n	n	n	n	n	n
COc1ccc(N2C(=O)CC(N(Cc3ccco3)C(=O)CCC(=O)O)C2=O)cc1 (configuration not stated)	n	n	n	n	n	n
Cc1cc(C(F)F)nn1CC(=O)NC1C(=O)N2C(C(=O)O)=C(CSc3nnnn3C)CSC12 (configuration not stated)	58	n	n	n	n	n
CN(CC1CCCO1)S(=O)(=O)c1ccc(C(=O)Nc2nccs2)cc1 (configuration not stated)	n	n	n	n	x	u
Cc1cc2occ(CC(=O)O)c2cc1C	n	n	n	n	234	n
COC(=O)CSc1nc(-c2ccccc2)c2c(c1C#N)CCCC2	n	n	n	n	260	n
COc1ccccc1NC(=O)C1=C(C)NC(SCC(=O)Nc2ccc(C(=O)O)cc2)=C(C#N)C1c1cccs1 (configuration not stated)	n	n	n	n	x	u
CCCc1nccn1S(=O)(=O)c1cc(OC)ccc1OC	n	n	n	n	249	n
CC(=O)Oc1ccc2c(c1)Oc1cc(OC(C)=O)ccc1C21OC(=O)c2ccccc21	399	888[activator]	581[activator]	165[activator]	200	628[activator]
CCOc1ccc(-n2c(C)nc3cc(C(=O)NCCN4CCOCC4)ccc32)cc1	n	n	n	n	104	n
CC(C)=CC(=O)OCC(=O)Nc1ccccc1Cl	n	n	n	n	266	n
CCc1cccc(CC)c1NC(=O)COC(=O)CC1c2ccccc2CCN1S(=O)(=O)c1ccccc1 (configuration not stated)	78	n	n	n	n	n
O=C(NCc1ccccc1)c1ccc(S(=O)(=O)N2CCCc3ccccc32)cc1	n	n	n	n	n	n
O=C(Cc1ccccc1[N+](=O)[O-])NCc1ccc(Cl)cc1	119	n	213[activator]	n	n	176[activator]
CCN(Cc1ccccc1)C(c1ccncc1)c1nnnn1C(C)(C)C (configuration not stated)	49	n	n	n	n	n
O=C(COC(=O)Cn1cnc2ccccc21)NCCC1=CCCCC1	n	n	n	n	257	n
SMILES	Avidin bead fluor	RGS16-Gao	RGS4-Gao reg	RGS8-Gao	GSH fluor	RGS7-Gao reg
CCCCOc1ccc(-c2nc(SCC(N)=O)n[nH]2)cc1	n	n	n	n	n	n
Cc1onc(-c2c(Cl)cccc2Cl)c1C(=O)N=C(N)N1CCCC1	n	n	n	n	x	u
CCc1cc2c(N3CCCCC3)ncnc2s1	n	n	n	n	247	n
Cc1cc(C)cc(OCC(=O)OCC(=O)Nc2ccc(Cl)cn2)c1	n	n	n	n	n	n
CCOC(=O)c1c(O)cc(C)[nH]c1=O	n	n	n	n	x	u
COC(=O)c1ccccc1NC(=O)c1nc2nc(C)cc(C)n2n1	134	n	n	n	n	n
Cc1ccc(C(=O)CSc2ccccn2)cc1	65	n	n	n	n	n
O=c1c2ccccc2nc(SCc2cccc(F)c2)n1Cc1ccco1	72	n	n	n	n	n
CCC(=O)N1CCN(c2ccc(NC(=O)c3ccc4c(c3)OCCO4)cc2)CC1	n	n	n	n	n	n
CCC1CCCCN1CC(=O)c1c(C)[nH]c2ccc(OC)cc12 (configuration not stated)	n	n	n	n	x	u
COC(=O)CC1C(=O)NCCN1C(=O)CSc1nnc(Nc2ccc(C)cc2)s1 (configuration not stated)	n	n	n	n	260	n
CCCCOc1ccc(C2CC(=O)NC2=O)cc1 (configuration not stated)	79	n	n	n	n	n
COc1ccc(NC(=O)CCNS(=O)(=O)c2ccc3c(c2)c(=O)n(C)c(=O)n3C)cc1	69	n	n	n	n	n
O=C(CC(Nc1ccccc1)C(=O)O)c1ccccc1 (configuration not stated)	n	n	n	n	259	n
COc1ccc(CNC(=O)CSCc2cccc(Cl)c2)cc1	n	n	n	n	n	n
Cc1cc(C)cc(N(CC(=O)NC2CCC(C)CC2)S(=O)(=O)c2c(C)[nH]c(=O)[nH]c2=O)c1 (configuration not stated)	n	n	n	n	x	u
COc1cccc(NC2=C(Cl)C(=O)OC2OC(=O)c2ccco2)c1 (configuration not stated)	n	n	n	n	n	n
CCn1c(SCC(=O)C(C)(C)C)nnc1-c1ccccn1	n	n	n	n	n	n
O=C(c1ccc(CSc2ccc(Cl)cc2)cc1)N1CCCC1	n	n	n	n	n	u
COc1ccc(CC(NC(C)=O)C(=O)NC2CCN(C(=O)c3ccc([N+](=O)[O-])cc3)CC2)cc1OC (configuration not stated)	n	n	n	n	x	u
Cc1cnc(C(=O)OCC(=O)c2cc(C)n(C)c2C)cn1	n	n	n	n	n	u
CS(=O)(=O)N1CCN(c2ccccc2NC(=O)c2cccs2)CC1	47	n	n	n	n	n
CCOC(=O)c1c(NC(=O)N/N=C/c2ccccc2OCC)sc(C(C)=O)c1C	n	n	n	n	447	n
Cc1c(/C=N\NC(=O)c2csc3ccccc23)cnn1C	54	n	n	n	n	n
COC(=O)c1cccc(NC(=O)NC23CC4CC(CC(C4)C2)C3)c1	n	n	n	n	243	n
SMILES	Avidin bead fluor	RGS16-Gao	RGS4-Gao reg	RGS8-Gao	GSH fluor	RGS7-Gao reg
O=C(COc1ccc(S(=O)(=O)N2CCCC2)cc1)Nc1ccc2c(c1)OCCO2	n	n	n	n	n	n
CCCCSCc1ccc(C(=O)O)o1	n	n	n	n	131	n
O=S(=O)(c1cccc(F)c1)N1CCCN(c2ccc(C(F)(F)F)cn2)CC1	n	n	n	n	x	u
Cc1ccccc1OCC(=O)N(Cc1cccs1)C1CCS(=O)(=O)C1 (configuration not stated)	n	n	n	n	n	n
COc1ccc(-c2cc(-c3n[nH]c(=S)n3-c3ccccc3Cl)[nH]n2)cc1	n	n	n	n	n	n
Cc1ccc(OCc2nc(-c3ccccc3)no2)cc1	n	n	n	n	x	u
CCOc1ccccc1NC(=O)N1CCC(c2nc3ccccc3[nH]2)CC1	n	n	n	n	259	n
COc1ccccc1NC(=O)N1CCC(c2nc3cc(C)c(C)cc3[nH]2)CC1	n	n	n	n	n	n

Source: PubChem
